# Measured values as given in PubChem BioAssay (Tox21).
# Inconclusive results are not listed. Entries that show only a call come without a potency. The source made the active and inactive calls. Calls follow the shape of the dose curve; as a rule, active = well fitted activation curve with a large enough effect; inconclusive = small, poorly fitted or top-dose-only effect; inactive = flat fitted curve, though single readings scatter. Starred links: 1 amine or outer side, 2 acyl side, 3 side chain; linkers in the order of their positions; H or OH if unused. Positions of bridges follow the written chain, without caps; N, C: chain ends. Non-standard residues stand in square brackets, D forms with d. Residues, ends and D or L forms follow the SMILES beside them. *: point of attachment. X5 = NC1=N[C@@H]([C@H](N[*:1])C(=O)[*:2])C[C@H](O)N1; ΔAla(Z-3-ureido) = NC(=O)N/C=C(\N)C(=O)O; pGlu = O=C1CC[C@@H](C(=O)O)N1; β3hOrn = NCCC[C@H](N)CC(=O)*; Thz = O=C(O)[C@@H]1CSCN1; Dap = NC[C@H](N)C(=O)O
# Assay: qHTS assay to identify small molecule phospholipidosis (PLD) inducers (AID 1259344)
# Settings: HepG2 phospholipidosis, LipidTOX Red imaging, 24 h; series mostly up to 38.3 µM
# Description: National Center for Advancing Translational Sciences [NCATS]
# Drug-induced Phospholipidosis (PLD) caused by cationic amphiphilic drugs is characterized by the appearance of unicentric or multicentric-lamellar bodies when viewed under electron microscope. Electron microscopy is the gold standard method for PLD detection, however, this method is time-consuming and labor intensive, making it unsuitable for evaluating a large set of compounds. A cell-based phospholipidosis assay has been developed using the LipidTox reagent in HepG2 cells and miniaturized into a 1536-well plate format. Drug induced phospholipid accumulation is stained with the LipidTox dyes in red color which then is determined using an automated high content screening system.
# HepG2 cells are dispensed at 900 cells/3 uL/well into Collagen I-coated 1536-well black-wall/clear-bottom assay plates (Greiner Bio-One, Monroe, NC) using the Multidrop Combi 8 channel dispenser (Thermo Fisher, Waltham, MA, USA). The assay plates are incubated at 37 C for 4 hours to allow the cell attachment. 3 uL of 1:500 LipidTOX Red dye is added using the dispenser, and then 23 nL compounds are added via a Wako Pintool station (Wako Automation, San Diego, CA). Amiodarone, a known PLD inducer, was used as a positive control and DMSO was used as a negative control. The assay plates were then incubated at 37 C for 24 hours.
# For fixations, 4 uL of 8% paraformaldehyde fixative solution containing 10 ug/mL Hoechst 33342 in Dulbecco's phosphate-buffered saline (DPBS) is added using a Kalypsys washer/dispenser (Kalypsys, San Diego, CA, USA). After incubation at room temperature for 30 min, the assay plates are washed once with DPBS using a Kalypsys washer/dispenser. The assay plates are then sealed and stored at 4 C before imaging. The fluorescence intensities (595 nm excitation, 615 nm emission for LipidTOX; 352 nm excitation, 461 nm emission for Hoechst 33342) are measured using an ImageXpress Micro Widefield High Content Screening System (Molecular Devices, Sunnyvale, CA, USA) with a 20x Plan Fluor objective. Images are acquired for one site in each well and analyzed with the MetaXpress software (Molecular Devices) using the Transfluor module. Several algorithmic outputs, such as pit count per well, pit count per cell, pit integrated intensity per well, and pit integrated intensity per cell, are used for quantitative image analysis for PLD.
# Potency is read from the fitted curve at half-maximal effect.
SMILES,Potency,PLD induction
C[N+]1(C)CCN(CC(O)(c2ccccc2)C2CCCCC2)CC1 (stereo not given),inactive,
FCOC(C(F)(F)F)C(F)(F)F,inactive,
OC[C@H]1O[C@@H](O[C@H]2[C@H](O)[C@@H](O)[C@H](O)O[C@@H]2CO)[C@H](O)[C@@H](O)[C@@H]1O,inactive,
CS(=O)(=O)c1ccc(C2=C(c3ccccc3)C(=O)OC2)cc1,inactive,
NCCC[C@H](N)CC(=O)N[C@H]1CNC(=O)[C@H]([C@H]2C[C@H](O)NC(N)=N2)NC(=O)/C(=C/NC(N)=O)NC(=O)[C@H](CO)NC(=O)[C@H](CO)NC1=O (β3hOrn-[Dap]SS[ΔAla(Z-3-ureido)][X5]; lactam 1-C),inactive,
CCCCCCCC(=O)CC[C@@H]1[C@@H](C/C=C\CCCC(=O)OC(C)C)[C@@H](O)C[C@H]1O,inactive,
Cc1ncc(COP(=O)(O)O)c(CN)c1O,,-1.52% [at 7.66 µM] (inactive)
Cc1nc(NS(=O)(=O)c2ccc(N)cc2)nc(C)c1Br,inactive,
C=C1C(=O)O[C@H]2[C@H]1CC/C(C)=C\CC[C@@]1(C)O[C@@H]21,inactive,
Cc1c(Cl)cccc1Nc1ncccc1C(=O)O,inactive,
COc1ccc(C(=O)CCC(=O)O)c2ccccc12,inactive,
O=c1[nH]cnc2[nH]cc(CN3CCCCC3)c12,,1.92% [at 1.53 µM] (inactive)
CC(C)[C@@H]1CC[C@@H](C)C[C@H]1OC(=O)c1ccccc1O,inactive,
CC(=O)N[C@@H](C=O)[C@@H](O)[C@H](O)[C@H](O)CO,inactive,
CC(=O)N(CC(C)C(=O)O)c1c(I)cc(I)c(N)c1I (stereo not given),inactive,
C=C1CC2C3CCC4=CC(=O)C=C[C@]4(C)[C@@]3(F)[C@@H](O)C[C@]2(C)[C@@]1(O)C(=O)COC(C)=O (stereo not given in full),,-8.32% [at 7.66 µM] (inactive)
CN[C@@H]1[C@H](O[C@H]2[C@H](O[C@H]3[C@H](O)[C@@H](O)[C@H](N=C(N)N)[C@@H](O)[C@@H]3N=C(N)N)O[C@@H](C)[C@]2(O)CO)O[C@@H](CO)[C@H](O)[C@H]1O,inactive,
C[N+](C)(CCCCCC[N+](C)(C)C1c2ccccc2-c2ccccc21)C1c2ccccc2-c2ccccc21,inactive,
CO[C@@H]1[C@@H](O[C@@H]2O[C@H](C)[C@@H](O[C@H]3C[C@@](C)(O)[C@@H](OC(=O)CC(C)C)[C@H](C)O3)[C@H](N(C)C)[C@H]2O)[C@@H](CC=O)C[C@@H](C)C(=O)/C=C/C2OC2C[C@@H](C)OC(=O)C[C@H]1OC(C)=O (stereo not given in full),inactive,
CN(CCO)CC(O)Cn1cnc2c1c(=O)n(C)c(=O)n2C (stereo not given) (tested in a mixture with another compound),inactive,

SMILES,Potency,PLD induction
CCN(CC)CCOCCOC(=O)C(CC)(CC)c1ccccc1,10 µM (active),
CC(C)c1nc(N(C)S(C)(=O)=O)nc(-c2ccc(F)cc2)c1/C=C/C(O)CC(O)CC(=O)O (stereo not given),inactive,
S=C1SCN(Cc2ccccc2)CN1Cc1ccccc1,inactive,
CC[C@H](CC[C@@H](C)[C@H]1CC[C@H]2[C@@H]3CC=C4C[C@@H](O)CC[C@]4(C)[C@H]3CC[C@]12C)C(C)C,inactive,
CNC(C)[C@@H]1CC[C@@H](N)[C@@H](O[C@H]2[C@H](O)[C@@H](O[C@H]3OC[C@](C)(O)[C@H](NC)[C@H]3O)[C@H](N)C[C@@H]2N)O1 (stereo not given in full),inactive,
CCCC(CCC)C(N)=O,,0.287% [at 7.66 µM] (inactive)
Cc1onc(-c2ccccc2)c1C(=O)N[C@@H]1C(=O)N2[C@@H]1SC(C)(C)[C@@H]2C(=O)O,,-3.09% [at 7.66 µM] (inactive)
O=C1CC[C@@H](C(=O)N2CSC[C@H]2C(=O)O)N1 ([pGlu]-[Thz]-OH),inactive,
C[C@]12CC[C@@H]3c4ccc(OS(=O)(=O)O)cc4CC[C@H]3[C@@H]1CCC2=O,,0.241% [at 7.66 µM] (inactive)
O=C1/C(=C\c2cccs2)CCC/C1=C\c1cccs1,inactive,
O=C(O)CC/C=C\CC[C@@H]1[C@@H](N2CCCCC2)[C@@H](O)C[C@@H]1OCc1ccc(-c2ccccc2)cc1,inactive,
CC(/C=C/C=C(\C)C(=O)O[C@@H]1O[C@H](CO[C@@H]2O[C@H](CO)[C@@H](O)[C@H](O)[C@H]2O)[C@@H](O)[C@H](O)[C@H]1O)=C\C=C\C=C(C)\C=C\C=C(/C)C(=O)O[C@@H]1O[C@H](CO[C@@H]2O[C@H](CO)[C@@H](O)[C@H](O)[C@H]2O)[C@@H](O)[C@H](O)[C@H]1O,inactive,
NC(Cc1ccccc1)C(=O)O (stereo not given),inactive,
OCCO[C@@H]1[C@@H](O)[C@H](O)[C@@H](CO)O[C@@H]1O,inactive,
O=C(O)c1cc(N=Nc2ccc(O)c(C(=O)O)c2)ccc1O,inactive,
CCOC(=O)[C@@H](N)CS,inactive,
O=C1CCC(=O)N1CO,inactive,
CN1CCc2c(c3ccccc3n2Cc2ccccc2)C1,inactive,
CC1CS(=O)(=O)CCN1/N=C/c1ccc([N+](=O)[O-])o1 (stereo not given),inactive,
N[C@@H](C(=O)N[C@@H]1C(=O)N2C(C(=O)O)=C(Cl)CC[C@H]12)c1ccccc1,inactive,
